Source: PMC5540273 (PLoS ONE, 2017)

system: CIT; details: concentration: 1 μM, replicates: in singlicate; n = 1
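Also: KINOMEscan kinase panel screen.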

Compound | %Inh
Cl.Cl.NCC(C(=O)Nc1cc(Br)c(-c2ccnc3[nH]ccc23)s1)c1ccccc1 (stereo not drawn) [GSK1269851] | 99%
Cl.c1ccc(-c2ccc3c(Nc4ccc5[nH]ncc5c4)ccnc3c2)nc1 [GW440137] | 11%
NCCCC(NC(=O)c1cc(Br)c(-c2ccnc3[nH]ccc23)s1)c1ccccc1.O=C(O)C(F)(F)F.O=C(O)C(F)(F)F (stereo not drawn) [GSK1287544] | 90%
Cl.Cl.NCC(NCc1ccc(-c2ccnc3[nH]ccc23)s1)c1ccccc1 (stereo not drawn) [GSK1321565] | 93%
Cc1ccc(S(=O)(=O)Nc2ccc(Nc3nccc(Nc4cccc5[nH]ncc45)n3)cc2)cc1 [GSK581271] | 28%
O=C(Nc1cccc(Oc2ccc3nc(NC(=O)C4CC4)cn3n2)c1)c1ccccc1C(F)(F)F | 63%
COc1cccc(NC(=O)NC2CCN(c3ccnc(Nc4cc(OC)c(OC)c(OC)c4)n3)C2)c1 (stereo not drawn) [GSK1379763] | 23%
Cl.Cl.NCC(NC(=O)c1cc(-c2ccccc2)c(-c2ccnc3[nH]ccc23)s1)c1ccccc1 (stereo not drawn) [GSK1321561] | 99.9%
Cc1cccc(NC(=O)Nc2ccc(Oc3ncnc4ccn(C)c34)cc2)c1 | 0%
COc1cc(Nc2nccc(-c3c(-c4cccc(NC(=O)c5c(F)cccc5F)c4)nn4ncccc34)n2)cc(OC)c1OC [GSK327238] | 71%
COc1cc(Nc2nccc(N3CCC(NC(=O)Nc4cccc(C(C)=O)c4)C3)n2)cc(OC)c1OC (stereo not drawn) [GSK1379753] | 11%
Cc1ccc(C)c(NC(=O)NC2CCN(c3ccnc(Nc4ccc(F)cc4)n3)C2)c1 (stereo not drawn) [GSK1379720] | 0%
COc1ccc(CNC(=O)NC2CCN(c3ccnc(Nc4ccc(F)cc4)n3)CC2)cc1 [GSK1379788] | 28%
Nc1ncc(-c2cccnc2)c2scc(-c3ccc4c(c3)CCN4C(=O)Cc3ccccc3)c12 [GSK683281] | 49%
O=C(Nc1n[nH]c2cc(-c3ccoc3)ccc12)C1CC1 [SB-738481] | 0%
O=c1[nH]cc(-c2ccc(N3CCOCC3)cc2)c2sc(-c3cn[nH]c3)cc12 [GSK2276055] | 92.1%
Nc1n[nH]c2cnc(-c3ccccc3)cc12 [SB-642124] | 19%
O=C(Nc1cccc(-c2nn3ccccc3c2-c2ccnc(Nc3cccc(C(F)(F)F)c3)n2)c1)c1c(F)cccc1F [GSK292658] | 44%

Compound | %Inh
CN(c1ccc(NC(=O)Nc2cc(C(F)(F)F)ccc2F)cc1)c1ccnc(Nc2ccc(S(N)(=O)=O)cc2)n1 [GW809893] | 57%
CNC(=O)c1ccccc1Nc1nc(Nc2ccc(N3CCOCC3)cc2)ncc1Cl.Cl [GSK1576028] | 26%
COC(=O)Nc1nc2ccc(Oc3ccc(NC(=O)Nc4cc(C(F)(F)F)ccc4F)cc3)cc2n1C.Cl [GW692089] | 100%
COc1cc2c(cc1OCCN1CCNCC1)ncc1c3ccc(C#N)cc3[nH]c21 | 98.8%
O=C(NC1CCN(c2ccnc(Nc3ccc(F)cc3)n2)C1)c1cc2ccccc2s1 (stereo not drawn) [GSK1379716] | 33%
Oc1cc(Nc2ccnc3cc(I)ccc23)ccc1F [GW552771] | 30%
CC(=O)Nc1nc2cnc(Nc3cc(NC(=O)c4cccc(C5(C#N)CC5)c4Cl)ccc3C)nc2s1 | 62%
O=C(Nc1ccccc1F)NC1CCN(c2ccnc(Nc3ccc(F)cc3)n2)CC1 [GSK1379800] | 0%
O=C(Nc1n[nH]c2nc(-c3ccc(O)cc3)ccc12)C1CC1 [SB-710363] | 29%
c1ccc(Oc2ccc(Nc3ccnc4cc(-c5ccc(CNCCN6CCOCC6)o5)ccc34)cc2)nc1 [GW567145] | 7%
COc1cccc(C(=O)Nc2cccc(Oc3ccc4nc(NC(=O)C5CC5)cn4n3)c2)c1 | 96.5%
Cc1occc1-c1ncc(OC[C@@H](N)Cc2c[nH]c3ccccc23)cc1-c1ccc2[nH]nc(C)c2c1.O=C(O)C(F)(F)F [GSK682037] | 99.1%
COCCOCCOc1cc2ncc3c4ccc(C#N)cc4[nH]c3c2cc1OC | 98.2%
Cn1cc(-c2ccc3c(c2)CCN3C(=O)Cc2cccc(Cl)c2)c2c(N)ncnc21 [GSK2606590] | 26%
O=C(Nc1cccc(-c2nn3ncccc3c2-c2ccnc(Nc3ccccc3)n2)c1)c1c(F)cccc1F [GSK198271] | 29%
CN(C)Cc1ccc(-c2ccc3c(Nc4ccc(Oc5ccccn5)cc4)ccnc3c2)o1 [GW567148] | 0%
C[C@@H](Oc1cc(-n2cnc3cc(-c4ccnc(NCCS(C)(=O)=O)c4)ccc32)sc1C(N)=O)c1ccccc1Cl [GSK907232] | 36%
O=C(O)C(F)(F)F.O=C(O)C(F)(F)F.O=c1[nH]ccc2nc(N[C@@H]3CCCNC3)nc(Nc3ccc(S(=O)(=O)N4CCOCC4)cc3)c12 [GSK2177277] | 76%
